The experiment is described as follows: Primary qHTS for inhibitors of nuclear receptor binding SET domain protein 2 (NSD2) in an isogenic RCH-ACV NSD2 p.E1099K mutant (9B) (AID 1645876). Further: nearly all actives have a fitted effect of over 70% in size. The note with it: RCH-ACV (leukaemia line) NSD2 E1099K (9B) viability, CellTiter-Glo, 72 h; series mostly up to 44.9 µM. (In general: In qHTS, concentration-response curves come from the screen itself.)

Inconclusive results are not listed. Entries that show only a call come without a potency. Active and inactive are the calls of the source. The call rests on the fitted dose curve; in most records, active means well fitted inhibition curve with a large enough effect; inconclusive means small, poorly fitted or top-dose-only effect; inactive means flat fitted curve, though single readings scatter.

Consider `Nc1ccn(CC(CO)OCP(=O)(O)O)c(=O)n1` (stereo unspecified), for which the Potency entry is “inactive”.

(Values after PubChem BioAssay (NCATS).)
